Reference: PubChem BioAssay (NCI)
Where “and” joins values, the source holds several entries; their conditions need not be identical. Identical values can stand only once. Compounds without any hit were thinned out: in the full panel of roughly 79,000, 15% have a hit. Unmarked numbers belong to inactive results. Calls of active or inactive are those of the source. Rule as the data show it: active = growth inhibition above about 70%; inactive = the rest.

Columns and labels:
[1] = NCI Yeast Anticancer Drug Screen. Data for the rad50 strain (AID 155);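 also: 0% = growth of vehicle-only cultures of the same strain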; details: S. cerevisiae rad50 strain growth inhibition; at 50.0 µM; active compounds read high
Procedure, shortened: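 Readout: growth inhibition relative to vehicle-treated cultures. Compound exposure was carried out in a genetically defined yeast strain deficient in DNA damage repair.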

[2] = NCI Yeast Anticancer Drug Screen. Data for the mec2-1 strain (AID 157); details: S. cerevisiae mec2-1 strain, at 50.0 µM, active compounds read high
Procedure, shortened: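 mec2-1 yeast strain, carrying an alteration in DNA damage repair or cell cycle control, was exposed to compounds; growth inhibition was measured relative to vehicle-treated controls.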

[3] = NCI Yeast Anticancer Drug Screen. Data for the sgs1 mgt1 strain (AID 161);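 also: 0% = growth of cultures given vehicle only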; details: S. cerevisiae sgs1 mgt1 strain, at 50.0 µM, active compounds read high
Procedure, shortened: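 This yeast growth screen uses a strain with defined DNA-repair lesions; compound-treated growth is compared with vehicle-treated growth.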

[4] = NCI Yeast Anticancer Drug Screen. Data for the cln2 rad14 strain (AID 165);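 also: 0% = growth equal to vehicle treated cultures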; details: S. cerevisiae cln2 rad14 strain, at 50.0 µM, active compounds read high
Procedure, shortened: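 Yeast carrying cln2 and rad14 alterations (cell cycle control and DNA damage repair) were exposed to compounds. Growth inhibition was measured against vehicle-treated controls.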

[5] = NCI Yeast Anticancer Drug Screen. Data for the bub3 strain (AID 167); details: S. cerevisiae bub3 mutant strain, at 50.0 µM, active compounds read high
Procedure, shortened: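 Readout: yeast growth inhibition, expressed relative to vehicle-only wells. The test organism is a mutant strain from a panel with lesions in DNA repair or checkpoint genes.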

[6] = NCI Yeast Anticancer Drug Screen. Data for the mlh1 rad18 strain (AID 175); details: S. cerevisiae mlh1 rad18 strain growth inhibition; at 50.0 µM; active compounds read high
Procedure, shortened: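 Growth inhibition of the yeast strain was measured after compound exposure and expressed relative to vehicle-treated controls. The strain carries defined defects in DNA damage repair.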

| Compound | growth inhibition [1] | growth inhibition [2] | growth inhibition [3] | growth inhibition [4] | growth inhibition [5] | growth inhibition [6] |
| --- | --- | --- | --- | --- | --- | --- |
| c1ccc(N2CCN(Cc3c[nH]c4ccccc34)CC2)cc1 | 7.9% | 1.9% | 7.55% | -26.6% | 0.85% | -9.6% |
| CC(=O)c1ccccc1O.[Cr] | 3.05% | -32.3% | 19.3% | 3.75% | -18.3% | 21.2% |
| CCNC(=O)CCl | 3.75% | 1.2% | 21.4% | -2% | -0.9% | 10.4% |
| COc1ccc(CC(N)c2ccccc2)cc1 (stereo unspecified) | 8.25% | 18.1% | 6.4% | 10.2% | 12.8% | -3.5% |
| COP(=O)(NC12CC3CC(CC(C3)C1)C2)OC | -4.75% | 5.45% | -13.4% | 15.7% | -1.1% | -16.7% |
| CCCCCCCNC(=O)CBr | 44% | 26.2% | 33.4% | 4.75% | 41.2% | 46.5% |
| CC[C@]12C=CCN3CC[C@@]4(c5ccc(OC)cc5N(C)[C@H]4[C@@](O)(C(=O)OC)[C@@H]1OC(C)=O)[C@@H]32 | 30.7% | -6.5% | 18.3% | 19.8% | 20.9% | 8.35% |
| OCCCCO | -5.9% | -1.7% | -12% | -10.4% | -12.1% | 1.35% |
| c1ccc(N2CCNCC2)cc1 (tested in a mixture with another compound) | -18.1% and 5.8% | 6.7% and -16.3% | -26.1% and -5.8% | -4% and -48.5% | 10.2% and 10.3% | -27.7% and -4.65% |
| CC1=C[C@H]2[C@@]3(O)[C@H](C)C[C@]4(OC(=O)C(C)C)[C@H]([C@@H]3C=C(CO)C[C@]2(O)C1=O)C4(C)C | 20.1% | 14.3% | 4.8% | 3.9% | 20.8% | 10.8% |
| CCn1nnnc1N | 3.35% | 15.9% | 11.1% | 16.4% | 17.8% | 14% |
| C/C=C(\C)C(=O)OC1CCN2CC=C(COC(=O)C(O)(C(C)O)C(C)(C)O)C12 (stereo unspecified) | 12.3% | 2.3% | 2.5% | 4.85% | 6.25% | -0.55% |
| CCCCOP(=O)(CCCC)OCCCC.CCCCOP(=O)(CCCC)OCCCC.CCCCOP(=O)(CCCC)OCCCC.CCCCOP(=O)(CCCC)OCCCC.O.O.[Co+2].[O-][Cl+3]([O-])([O-])O | 25.4% | 5.55% | 7.35% | 17.6% | 19.8% | 5.8% |
| O=C1C=C2c3ccccc3CC(C(=O)O)C2CC1 (stereo unspecified) | -20.5% | -14.2% | -3.45% | -22.9% | 2.3% | 9% |
| C[CH2][Sn]([CH2]C)([O]c1cccccc1=O)[O]c1cccccc1=O | 87.1% (active) | 18.8% | 94.2% (active) | -15.6% | 7.8% | 52.5% |
| CC(C)(C)C1=C(Br)C(OC(=O)C(F)(F)F)(C(C)(C)C)OP1(=O)c1ccccc1 (stereo unspecified) | 1.55% | 12.2% | -22.9% | 30.9% | -10.3% | -7.2% |
| CCOP(=O)(OCC)C(=C(Cl)Cl)C(Cl)Cl | 82.6% (active) | 85.2% (active) | 8.75% | 37.6% | -17.1% | 49.8% |
| CC(C)(NC1=NCCO1)c1ccccc1 | -4.95% | -16.9% | -7.65% | 5.5% | -13.7% | 62% |

| Compound | growth inhibition [1] | growth inhibition [2] | growth inhibition [3] | growth inhibition [4] | growth inhibition [5] | growth inhibition [6] |
| --- | --- | --- | --- | --- | --- | --- |
| CCc1ccccc1C(C(=O)NC1CN2CCC1CC2)c1ccsc1 (stereo unspecified) | -10% | -28.8% | -43.3% | -21.2% | 8.05% | -23.1% |
| COC(=O)C1=C(C)N2CCCOC2(C)C(C(=O)OC)C1c1cccc(Cl)c1 (stereo unspecified) | 61.4% | 16.6% | 40.5% | 29.1% | 44.4% | 61.5% |
| [Pt].c1ccc([PH+](CC[PH+](CC[PH+](c2ccccc2)c2ccccc2)c2ccccc2)CC[PH+](c2ccccc2)c2ccccc2)cc1 (stereo unspecified) | 22.8% | 14.3% | 25.6% | 8.6% | 16.6% | 8.75% |
| CO/C=C/c1ccc2c(c1)OCO2 | 34.6% | 25.5% | 16.7% | 10.2% | 12.7% | -10.8% |
| Cc1cccc(N=Nc2ccc(N(C)C)cc2)c1 | -8.45% | -36.6% | 2.4% | -29.6% | -8.6% | -13.3% |
| Oc1ccc(Cc2ccc(O)cc2)cc1 | -0.2% | -3.4% | -0.3% | -16.3% | -3.1% | 5.85% |
| O=[As](O)(O)c1ccccc1 | 18.2% | -7.1% | 4.75% | 4.65% | -38.1% | -15.7% |
| COc1cc([C@@H]2c3cc4c(cc3C[C@H]3COC(=O)[C@@H]32)OCO4)cc(OC)c1OC | 5.2% | -3.05% | 10.2% | 27.6% | 24.4% | 13.6% |
| C1CC[N-]CC1.C1CC[N-]CC1.[Cl][Pd][Cl] | 1.25% | 8.8% | 13% | -23.6% | 10.8% | 15.4% |
| Cc1ccc(NP(=S)(Nc2ccc(C)cc2C)Nc2ccc(C)cc2C)c(C)c1 | 18.3% | -1.6% | -3.1% | 17.9% | 2.7% | 9.55% |
| Cc1cc(-n2c(C)nc3ccccc3c2=O)on1 | -35.1% | -15.7% | -4.15% | -47.5% | 8.9% | 3.75% |
| C/C(=C\C(C)C)C1(C)C(=O)NC(=O)NC1=O | 8.85% | 11.4% | -6.3% | 4.95% | 4.4% | -19.3% |
| CCCCCCCCOC(=O)c1ccccc1C(=O)OCCCCCCCC | -0.95% | -3.35% | 18.6% | 9.25% | -3.95% | -5.5% |
| CCC1(CC)COP(=S)(S)OC1 | 10.8% | -17.8% | -16.9% | 10.1% | -3.5% | -3.2% |
| COC1C(O)C(C)OC(O[C@@H]2C[C@H]3CC[C@@H]4[C@H](CC[C@]5(C)[C@@H](C6=CC(=O)OC6)CC[C@]45O)[C@@]3(C)[C@H](O)C2)C1O (stereo partly specified) | 1.4% | -12.5% | -3.55% | -6.35% | 1% | 3.8% |
| [N-]=[N+]=C1CNC(=O)NC1=O | 9.9% | -19.6% | -10.6% | 0.05% | -0.15% | 1.05% |
| CCCN(CCC)CC(O)c1ccc2c3c(cccc13)CC2 (stereo unspecified) | 21.9% | -5.9% | 19.2% | -10.1% | -4.6% | 16.4% |
| CC[N+](C)(CC)CCC(C(=O)NC)(c1ccccc1)c1ccccc1 | -2.45% | -1.35% | -22.8% | -34.6% | 0.05% | -19.1% |
